Screening data deposited in PubChem by several laboratories.
This is a sample that favours compounds with a hit; in the whole collection about 2.2% have one here.
BaF3 parental – reduces parental Ba/F3 cell viability, JAK2V617F counter-screen; inhibition, % at 5.6 µM; hit rate 1.1% among 220,000; CellTiter-Glo ATP luminescence;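 active = inhibition above a per-campaign cutoff, the mean inhibition of all tested compounds plus 3 SD, cut at about 27% in these data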;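 note: 0% = DMSO wells and 100% = JAK Inhibitor I control wells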
Ba/F3 V617F tox – lowers viability of Ba/F3 cells expressing EpoR and JAK2V617F; hit rate 1.1% among 220,000; ATP luminescence; AID 1446; inhibition, % at 5.6 µM;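 active = inhibition above the campaign mean plus 3 SD over all tested compounds, cut at about 24% in these data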;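 note: cytokine-independent growth of Ba/F3 cells driven by EpoR plus mutant JAK2; 0% = DMSO-treated cells and 100% = JAK inhibitor I control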
KLF5 inh – inhibitors of KLF5 expression; DLD-1 KLF5 promoter-luciferase reporter, luminescence; inhibition, % at 5 µM; hit rate 0.23% among 290,000;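 active = inhibition above a per-plate limit of that plate's mean compound inhibition plus 3 SD, cut at about 60% in these data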;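 note: 0% = DMSO wells and 100% = LY294002 at 200 µM; higher means less KLF5 promoter-driven luciferase light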
aSyn 5UTR inh – MLPCN primary screen, SNCA 5' untranslated region | alpha-synuclein 5'UTR reporter, inhibitor activity | inhibition, % (tested at 7.5 µM) | hit rate 0.82% among 300,000 | AID 1813; in the data active = inhibition above about 60%; inconclusive = no clear call, values can overlap the other calls;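 note: H4 neuroglioblastoma cells stably carrying SNCA 5'UTR luciferase fusion; 0% = DMSO wells and 100% = positive control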
APP transl inh – APP translation inhibition; SH-SY5Y APP 5'UTR-luciferase reporter, luminescence; inhibition, % at 2 µM; hit rate 0.82% among 190,000; AID 1285;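 active = inhibition above a set limit, derived from the sample mean plus 3 SD, cut at about 45% in these data; inconclusive = one replicate passes the limit while the other fails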
IEC-6 tox – IEC-6 cytotoxicity, counter-screen for KLF5 inhibitors; AID 1825; inhibition, % at 5 µM; luminescence viability; hit rate 0.78% among 290,000;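 note: 0% = plate median of test compound wells and 100% = cytotoxic reference compound wells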
IEC-6 tox confirm – IEC-6 cytotoxicity, confirmation assay; shares compounds with IEC-6 tox; IEC-6 rat intestinal epithelial viability, luminescence; inhibition, % at 5 µM; hit rate 63% among 1,900;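 note: 0% = vehicle and 100% = reference cytotoxic drug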
Numbers without * were called inactive; i = inactive; ? = inconclusive; . = not tested or not shown. Cut-off read from the data, not from the text of the source, unless noted: active = inhibition above about 22%; inactive = the rest.

SMILES	BaF3 parental	Ba/F3 V617F tox	KLF5 inh	aSyn 5UTR inh	APP transl inh	IEC-6 tox	IEC-6 tox confirm
CCSc1nsc(NC(=O)Nc2cccc(F)c2)n1	.	.	-14.3	36.0	.	46.5*	31.7*
COc1ccc(S(=O)(=O)N2CCCCC2)cc1NCC(=O)Nc1ccc(C)cc1	8.6	2.8	-10.2	-12.2	.	32.2*	18.4
COc1cccc(NC(=O)Nc2nc(SC)ns2)c1	.	.	-159.1	-151.1	.	-2.5	.
C/C(=N\NC(=O)c1n[nH]c2c1CCC2)c1ccco1	86.2*	83.4*	61.4	44.0	.	78.6*	10.2
CCOc1ccccc1NC(=O)c1nc(S(=O)(=O)Cc2cccc(C)c2)ncc1Cl	.	.	27.9	88.0*	.	72.8*	29.8*
COc1cc(CCC(=O)NNC(=O)c2cccc(Cl)c2)cc(OC)c1OC	.	.	-19.2	0.5	.	2.1	.
O=[N+]([O-])c1ccc(Cn2cc(-c3cccc(C(F)(F)F)c3)nn2)cc1	.	.	-90.8	19.2	.	9.2	.
Cc1ccc(OCC(=O)NNC(=S)NC(=O)C2CC2)c(C)c1	.	.	25.8	.	.	35.8*	13.5
O=C(N/N=C/c1ccc([N+](=O)[O-])s1)c1ccncc1	8.1	0.8	-9.2	-63.7	14.5	-3.9	.
CC(=O)/C(C#N)=C1\NC(=O)C(Cc2ccc(C)c(C)c2)S1 (stereo unspecified)	4.7	-1.7	29.0	4.9	-30.1	78.3*	50.3*
CCOc1ccc(/C=C(\C)C(=O)c2c(C)cc(C)[nH]c2=O)cc1	.	.	-33.2	3.9	.	1.8	.
O=C(CSc1nc2ccccc2n1-c1ccccc1)Nc1ncc(Cl)cc1Cl	1.4	2.0	27.0	52.4	2.9	64.4*	38.6*
Cn1nccc1C(=O)N/N=C/c1c(O)ccc2ccccc12	.	.	56.9	91.5*	.	98.2*	28.9*
CC(C)C(NS(=O)(=O)c1ccccc1)C(=O)N1CCN(C(=O)c2ccco2)CC1 (stereo unspecified)	.	.	-10.9	9.1	.	-0.3	.
COc1ccc(C(NC(=O)c2c(F)c(F)c(F)c(F)c2F)c2ccccc2)cc1 (stereo unspecified)	1.3	-3.5	-6.8	21.1	6.7	26.9*	10.7
COc1cc(CNCCCN2CCOCC2)cc(Br)c1OCc1ccc(Cl)cc1	72.7*	30.5*	-18.7	-29.8	9.6	53.1*	45.6*
CCc1nnc(NC(=O)c2nc(S(=O)(=O)Cc3ccc(C)cc3)ncc2Cl)s1	.	.	4.1	-51.7	.	49.7*	17.6
COc1ccc(CCNC(=O)c2ccc3c(c2)OCCO3)cc1	1.2	-5.0	-116.7	-135.3	-29.2	-4.1	.
COc1cc(OC)c(OC)cc1/C=C1\CC(C)C/C(=C\c2cc(OC)c(OC)cc2OC)C1=O (stereo unspecified)	.	.	-24.6	-20.1	.	1.1	.
Cc1cc(C(=O)CSc2cccc[n+]2[O-])c(C)n1-c1ccc(OC(F)F)cc1	-1.9	3.8	-52.5	-102.9	.	27.1*	-1.0
O=C(CSc1cccc[n+]1[O-])c1ccccc1Br	7.0	6.6	3.8	-10.7	-8.3	84.8*	7.0
O=C(c1ccco1)N1CCN(S(=O)(=O)c2cccc(Cl)c2)CC1	.	.	-30.0	2.1	.	-0.1	.
COc1ccccc1-c1nnc(NC(=O)c2ccc(S(=O)(=O)N3CCCC3)cc2)o1	.	.	19.7	11.9	.	22.4*	5.1
Cc1ccc(/C=N/NC(=O)c2n[nH]c3c2CCCC3)cc1	93.0*	93.1*	60.1	76.9*	.	88.0*	82.7*
CN(C)c1cccc(NC2=CC(=[N+]3CCOCC3)CC(C)(C)C2)c1	3.6	1.6	-17.6	0.9	5.2	-1.5	.
SMILES	BaF3 parental	Ba/F3 V617F tox	KLF5 inh	aSyn 5UTR inh	APP transl inh	IEC-6 tox	IEC-6 tox confirm
O=c1oc(-c2ccccc2)cc(Cl)c1Cl	.	.	-7.5	-197.6	.	30.9*	21.1
Cc1cc(C)cc(OCc2ccc(C(=O)NN)o2)c1	4.2	-1.7	-17.2	-17.1	.	1.3	.
CCOc1ccccc1C1CC(=O)Nc2cc3c(cc21)OCCO3 (stereo unspecified)	78.2*	80.2*	60.5	91.9*	13.7	66.5*	53.8*
O=C(NCCN1CCOCC1)C1CC(=O)N(c2ccc(Cl)cc2)C1 (stereo unspecified)	.	.	-22.5	-5.3	.	-6.7	.
COc1cccc(CNC(=O)C2CCN(c3nnc(N4CCCC4=O)s3)CC2)c1	.	.	-1.9	4.8	.	-1.5	.
COCCn1c(SC(C)C(=O)Nc2ncc(Cl)cc2Cl)nc2ccccc21 (stereo unspecified)	3.1	0.2	28.6	14.7	1.7	24.4*	27.5*
Cc1ccc(NC(=O)C2CCN(S(=O)(=O)c3ccc(N4CCCC4=O)cc3)CC2)cc1Cl	.	.	-42.4	-13.1	.	27.3*	13.3
O=c1cc(-c2ccccc2)[nH]c2cc(Cl)ccc12	45.7*	80.4*	60.9	104.3*	94.7*	57.2*	57.8*
CC(C)Cc1nnc(NC(=O)CCC(=O)N2CCN(c3ccc(F)cc3)CC2)s1	.	.	-12.0	25.7	.	-9.2	.
CN(Cc1cn(C)nc1-c1ccc(Oc2ccccc2)cc1)CC1COCCO1 (stereo unspecified)	102.2*	98.1*	5.4	1.8	15.4	77.1*	2.7
COc1ccc(C(=O)N2CCN(c3cccc(Cl)c3)CC2)cc1	3.3	-1.4	-5.4	-3.6	-11.5	8.1	.
COc1ccc(NS(=O)(=O)c2cccc(C(=O)NNC(=O)COc3ccccc3)c2)cc1	.	.	.	20.3	.	.	.
Cc1ccccc1NC(=O)CN1CCN(C(=O)c2ccco2)CC1	.	.	-11.4	10.7	.	4.9	.
Nc1ccn([C@@H]2O[C@H](CO)[C@@H](O)[C@@H]2O)c(=O)n1	79.5*	73.7*	16.1	81.1*	82.6*	89.7*	76.2*
COC(=O)c1cc(C(=O)N2CCN(c3ncccn3)CC2)cc([N+](=O)[O-])c1	.	.	-7.5	15.0	.	-5.2	.
CC(C)On1c(SCC(=O)N(C)C)nc2ccccc2c1=O	2.2	-3.8	-13.8	-3.7	.	-7.5	.
O=C(O)c1cccc(Nc2nc(Nc3ccccc3)nc(N3CCCC3)n2)c1	5.7	2.6	-26.2	-5.4	5.2	-1.8	.
CC(C)C(=O)N1CCN(c2ccccc2NC(=O)c2ccc([N+](=O)[O-])o2)CC1	.	.	-7.9	-27.1	.	26.5*	22.6*
Cc1ccc(C)c(NC(=O)Cn2nnc(C(=O)NCc3ccco3)c2N)c1	.	.	40.6	-2.4	.	24.2*	18.5
CCOC(=O)c1ccc(NC(=O)CCS(=O)(=O)Cc2ccccc2)cc1	.	.	-26.9	-8.9	.	-5.6	.
O=C(CNC(=O)[C@@H]1Cc2ccccc2CN1)Nc1ccc2c(c1)OCCO2	.	.	-4.9	-19.8	.	2.9	.
CCOc1cc(N2CCOCC2)c(OCC)cc1NC(=O)COc1ncnc2ccccc12	3.2	-0.1	-33.9	23.7	16.9	1.9	.
Cc1ccc(-c2csc3ncnc(Sc4nnc(CN5CCCCCC5=O)o4)c23)cc1	-3.5	2.2	-11.2	-44.4	26.1	36.1*	30.4*
CC1CCN(c2ccccc2NC(=O)c2ccc([N+](=O)[O-])o2)CC1	.	.	-6.3	-10.0	.	4.6	.
O=C(COc1ccc([N+](=O)[O-])cc1)Nc1ccc(C(=O)NCc2cccnc2)cc1	1.4	10.1	-22.2	14.1	-8.7	30.3*	-6.3
Cc1cc(C)cc(NS(=O)(=O)c2ccc(-c3cnc(C4CC4)o3)cc2)c1	.	.	59.3	93.4*	.	87.2*	50.7*
C(=N\Nc1ccccn1)/c1ccc2c(c1)OCCO2	-0.6	-1.7	-149.0	-37.6	-140.1	-1.3	.
